Results filed as inconclusive are left out. A call without a number means that no potency is given here. The source made the active and inactive calls. Unless noted, the call rests on the fitted dose curve; in most records, active means well fitted curve in the direction sought with a large enough effect; inconclusive means small, poorly fitted or top-dose-only effect, or another doubt; inactive means no such curve, though single readings can be large; an effect the other way counts as inactive or inconclusive.
What was measured:
[1] = biological target: Alpha-galactosidase A (Homo sapiens) (UniProt P06280); experiment: Counterscreen for Glucocerebrosidase Inhibitors: qHTS Assay for Human alpha-Galactosidase at pH 4.5 (AID 992)
Sequence of Alpha-galactosidase A (Homo sapiens) (P06280 whole entry, looked up): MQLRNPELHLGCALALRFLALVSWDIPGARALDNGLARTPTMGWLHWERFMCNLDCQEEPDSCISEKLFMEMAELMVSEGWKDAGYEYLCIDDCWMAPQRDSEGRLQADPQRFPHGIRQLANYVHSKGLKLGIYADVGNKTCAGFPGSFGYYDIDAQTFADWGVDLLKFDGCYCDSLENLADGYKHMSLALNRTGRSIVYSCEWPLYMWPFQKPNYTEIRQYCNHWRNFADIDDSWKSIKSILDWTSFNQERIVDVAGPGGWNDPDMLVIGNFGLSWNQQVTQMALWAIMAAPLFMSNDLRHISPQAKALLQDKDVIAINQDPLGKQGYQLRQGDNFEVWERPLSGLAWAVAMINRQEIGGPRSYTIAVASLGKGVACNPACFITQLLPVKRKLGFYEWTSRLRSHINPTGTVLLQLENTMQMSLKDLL
How it was run: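 Fluorogenic 1536-well qHTS at pH 4.5 (citrate, Tween-20): 2 nM enzyme, 80 uM 4-MU-alpha-galactoside, 20 min room temperature, NaOH/glycine stop. Titration 0.7 nM to 77 uM, data normalized to no-enzyme and full-activity controls, Hill-fitted AC50.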

[2] = biological target: alpha-glucosidase (Oryza sativa, rice) (UniProt Q653V4); experiment: Counterscreen for Glucocerebrosidase Inhibitors: qHTS Assay for Rice alpha-Glucosidase at pH 5.0 (AID 997)
How it was run: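 Endpoint fluorogenic assay at pH 5.0: compounds (0.7 nM to 77 uM) titrated against 4 nM rice enzyme and 400 uM 4-MU-alpha-glucoside for 20 min at room temperature; NaOH/glycine stop, read ex 365/em 440 nm, Hill-fitted AC50.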

[3] = biological target: Alpha-galactosidase (Coffea arabica) (UniProt Q42656); experiment: Counterscreen for Glucocerebrosidase Inhibitors: qHTS Assay for Coffee Bean alpha-Galactosidase at pH 5.9 (AID 998)
Sequence of Alpha-galactosidase (Coffea arabica) (Q42656 whole entry, looked up): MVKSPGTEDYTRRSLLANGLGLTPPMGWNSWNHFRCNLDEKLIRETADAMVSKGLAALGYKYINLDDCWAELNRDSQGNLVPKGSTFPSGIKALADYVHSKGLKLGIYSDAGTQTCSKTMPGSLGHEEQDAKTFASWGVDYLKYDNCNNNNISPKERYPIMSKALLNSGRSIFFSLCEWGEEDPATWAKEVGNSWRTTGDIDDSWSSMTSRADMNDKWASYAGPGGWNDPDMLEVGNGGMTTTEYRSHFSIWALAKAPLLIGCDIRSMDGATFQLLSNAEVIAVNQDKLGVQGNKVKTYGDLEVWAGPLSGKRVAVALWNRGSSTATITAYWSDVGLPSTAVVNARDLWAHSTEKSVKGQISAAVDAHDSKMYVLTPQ
How it was run: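 In 50 mM citric acid pH 5.9 with 0.005% Tween-20, coffee bean enzyme hydrolyses 80 uM 4-MU alpha-D-galactopyranoside over 20 min at RT. Activity is normalized to controls; AC50 comes from Hill-modelled concentration-response data.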

[4] = Validation of Assay for Modulators of Lamin A Splicing (AID 1459; active means well fitted curve in the direction sought with a large enough effect in the signal ratio; the % refers to the signal ratio;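 further: cells exposed to compound for two days before reading; ratio rise marks activators and ratio drop marks inhibitors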)
How it was run: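 Splicing correction is reported by an EGFP-containing lamin A minigene in stably transfected S3 HeLa cells, while DsRed2 controls for viability and nonspecific signal. Cells are exposed to compounds for 48 hrs before the GFP over RFP ratio is taken.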

[5] = qHTS Assay for Lipid Storage Modulators (AID 1519; calls by dose curve); conditions: Drosophila S3 cells, BODIPY lipid droplet/cell ratio, laser cytometry, cells loaded with oleic acid; for activity change, negative = inhibition: at 57.5 µM (top of the series)
How it was run: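 Cells seeded at 5,000 per well were treated with compounds over a concentration series and loaded with oleic acid (400 uM, as added). Lipid droplet fluorescence (488 nm excitation, 500-530 nm channel) was read by laser-scanning cytometry and normalized to 20 uM Triacsin C.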

[6] = biological target: DNA repair nuclease/redox regulator APEX1 (Homo sapiens) (UniProt P27695); experiment: qHTS Validation Assay for Inhibitors of the Human Apurinic/apyrimidinic Endonuclease 1 (APE1) (AID 1705;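 further: TAMRA fluorescence gain over two minutes as APE1 cuts a quenched THF abasic duplex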)
Sequence of DNA repair nuclease/redox regulator APEX1 (Homo sapiens) (P27695 whole entry, looked up): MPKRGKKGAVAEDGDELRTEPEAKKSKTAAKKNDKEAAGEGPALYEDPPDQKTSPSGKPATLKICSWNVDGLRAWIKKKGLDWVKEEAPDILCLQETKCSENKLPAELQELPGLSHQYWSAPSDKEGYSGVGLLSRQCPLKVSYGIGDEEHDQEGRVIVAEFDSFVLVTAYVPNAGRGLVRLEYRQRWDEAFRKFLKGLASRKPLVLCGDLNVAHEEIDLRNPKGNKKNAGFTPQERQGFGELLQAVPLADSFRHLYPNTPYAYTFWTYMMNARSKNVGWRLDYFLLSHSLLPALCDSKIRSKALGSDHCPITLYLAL
How it was run: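 Endonuclease activity of human APE1 is followed as dequenching when the enzyme incises a tetrahydrofuran abasic site in a short duplex labelled 5'-TAMRA/3'-BHQ-2 (50 nM final), after 15 min enzyme–compound preincubation at room temperature.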

[7] = Counterscreen for APE1 Inhibitors: Fluorescent Dye Displacement Validation Assay (AID 1707); further: potency means the concentration at half of the fitted maximal effect
How it was run: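 Counterscreen flags promiscuous DNA binders: compounds displacing ThO from duplex DNA (abasic THF site, 50 nM) reduce 540 nm emission (480 nm excitation). ThO 250 nM final; Tris-HCl pH 7.5 with NaCl, MgCl2 and Tween-20.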

[8] = biological target: Endonuclease 4 (Escherichia coli (strain K12)) (UniProt P0A6C1); experiment: Counterscreen for APE1 Inhibitors: qHTS Validation Assay for Inhibitors of Endonuclease IV (AID 1708); further: potency means the concentration at half of the fitted maximal effect
How it was run: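 Enzyme (2 nM) + compound, 15 min RT; add 50 nM TAMRA/BHQ-2 THF-site dsDNA; kinetic read ex525/em598, 3 reads/60 s; activity = read 3 − read 1. Buffer Tris pH 7.5, 50 mM NaCl, 2 mM MgCl2, DTT, Tween-20.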

[9] = measured here: cell count channel max response
[10] = measured here: lipid channel max response

SMILES	outcome [1]	outcome [2]	outcome [3]	outcome [4]	activity change, negative = inhibition [5]	max response [5, 9] [%]	max response [5, 10] [%]	Potency [6]	Potency [7]	Potency [8]
NC(=O)COc1c(F)cc(SCCNS(=O)(=O)c2ccccc2)cc1F	inactive	inactive	inactive	inactive	-2.33% (inactive)	1.68	-0.0137	inactive	inactive	inactive
C[N+](C)(C)CC#CCN1CCCC1=O	inactive	inactive	inactive	inactive	1.94% (inactive)	5.23	8.27	–	inactive	–
C[N+]1(C)CCN(c2ccccc2)CC1	inactive	inactive	inactive	inactive	1.07% (inactive)	-21.1	-16.2	–	inactive	inactive
CN(N=O)c1ccc(O)c(O)c1	inactive	inactive	inactive	inactive	-1.9% (inactive)	-25.4	-24.9	–	14.1 µM (active)	8.91 µM (active)
NCCc1c[nH]c2ccc(C(N)=O)cc12	inactive	inactive	inactive	inactive	-0.884% (inactive)	2.92	1.87	inactive	inactive	–
CCCn1c(C)c(C(=O)c2ccc3ccccc3c2)c2ccccc21	inactive	inactive	inactive	inactive	-0.784% (inactive)	17.8	16.6	inactive	inactive	–
COc1ccc(CNC(=O)/C=C/c2ccc3[nH]cc(CCN(C)C)c3c2)cc1	–	–	–	inactive	-4.95% (inactive)	-78.1	-80.1	inactive	inactive	–
CN1C2CCC1CC(OC(c1ccccc1)c1ccccc1N)C2 (configuration not stated)	–	–	–	inactive	0.575% (inactive)	-2.6	-1.25	–	inactive	inactive
Cc1o[nH]c(=O)c1CC(N)C(=O)O (configuration not stated)	–	–	–	inactive	0.836% (inactive)	-21.1	-19	–	inactive	inactive
CCCN(CCC)C1Cc2cc(OC)c(OC)cc2C1	inactive	inactive	inactive	inactive	-0.96% (inactive)	-27.4	-31.4	inactive	inactive	inactive
Cc1[nH]c2ccc(O)cc2c1CCN	inactive	inactive	inactive	inactive	-0.216% (inactive)	-4.56	-4.28	inactive	inactive	inactive
